The text below walks through data of PubChem BioAssay.

Calls of active or inactive are those of the source.

Assay [1] in a line: small molecules captured by biotinylated probe aFSTL3 – biochemical, small-molecule microarray, fluorescence 635/667, stem cell growth factor project, primary screen (AID 1064).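 Also: measures binding of the biotinylated anti-FSTL3 antibody to printed compounds.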 As to conditions: higher = more signal.
Assay [2] in a line: binders from COS7 lysate, DM2A8 probe, primary screen, torsin A project, cell lysate, small-molecule microarray, fluorescence 635/667 (AID 1065). To be noted: higher = more signal, COS7 lysate expressing mutant human TOR1A.
Assay [3] is described as follows: small molecules captured by biotinylated probe aFGF2 – biochemical, small-molecule microarray, fluorescence 635/667, stem cell growth factor project, primary screen (AID 1067).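 Also: measures binding of biotinylated aFGF2 protein to printed compounds on slides; z-score merges feature fluorescence and signal-to-noise across triplicate slides.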 To be noted: higher = more signal.
Assay [4] in a line: small molecules captured by biotinylated probe aFGF10 – biochemical, small-molecule microarray, fluorescence 635/667, stem cell growth factor project, primary screen (AID 1071).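 Also: score merges 667 nm spot intensity and signal to noise from triplicate slides.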 As to conditions: higher = more signal.
For assay [5], the target named is Neurogenic locus notch homolog protein 2 (Homo sapiens) (UniProt Q04721). As to the kind of experiment: small molecules binding Notch2 protein – biochemical, small-molecule microarray, 635 nm fluorescence, stem cell growth factors, primary screen (AID 1073). As to conditions: higher = more signal.
The target in assay [6] is Pro-neuregulin-1, membrane-bound isoform (Homo sapiens) (UniProt Q02297). In words: small molecules binding neuregulin-1 protein – biochemical, small-molecule microarray, fluorescence 635/667, psychiatric disease protein project, primary screen (AID 1075).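 Also: score combines 667 nm spot fluorescence with signal to noise.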 As to conditions: NRG1 binding, 635 nm fluorescence, higher = more signal.
In assay [7] the test system is Neuregulin-1 EGF-like domain. In words: small molecules binding NRG1 EGF domain – biochemical, small-molecule microarray, 635 nm fluorescence, primary screen (AID 1081).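 Also: binding of the protein to compounds printed on small-molecule microarray slides.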 To be noted: higher = more signal.
Assay [8] is described as follows: FRG1 expression reporter modulators in myotubes – cell-based, C2C12 myotubes, firefly/Renilla luciferase, luminescence, FRG1 inhibition for FSHD, primary screen (AID 1084). To be noted: FRG1 promoter luciferase, higher = more signal, called active from +8 up or from −8 down.
Assay [9] can be described thus: small molecules captured by biotinylated probe aFST – biochemical, small-molecule microarray, fluorescence 635/667, stem cell growth factor project, primary screen (AID 1086).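 Also: score merges 667 nm fluorescence with signal-to-noise of each printed compound spot.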 To be noted: higher = more signal.
A short description of assay [10]: binders of probe aHhip on microarray, primary screen, stem cell growth factor project, biochemical, small-molecule microarray, fluorescence 635/667 (AID 1087).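 Also: score merges spot fluorescence at 667nm with spot signal to noise ratio.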 As to conditions: higher = more signal.
Assay [11] relates to PRMT1 (protein arginine N-methyltransferase 1). As to the kind of experiment: small molecules binding arginine methyltransferase PRMT1 – biochemical, small-molecule microarray, 635 nm fluorescence, primary screen (AID 1088).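 Also: binding of Prmt1 protein to compounds spotted on small-molecule microarray slides.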 As to conditions: higher = more signal.
A short description of assay [12]: growth effects on S. cerevisiae YJM789 – YJM789 clinical isolate, OD600, 24 h, basal, primary screen (AID 1089).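 Also: growth of clinical yeast isolate S. cerevisiae YJM 789 seeded 1000 cells per well; test concentration not given here.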 As to conditions: higher = more signal, called active from +8 up or from −8 down.
Assay [13] can be described thus: S. pombe growth modifiers, basal conditions – strain 972, OD600, 24 h, no modulator, primary screen (AID 1090).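 Also: basal condition with compound alone and no growth modifier present; test concentration not given here.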 To be noted: S. pombe 972 growth, higher = more signal, called active from +8 up or from −8 down.
A short description of assay [14]: budding yeast growth modifiers under rapamycin – strain BY4716, OD600, 96 h, primary screen (AID 1091). Also: test concentration not given here. As to conditions: S. cerevisiae BY4716 + rapamycin, higher = more signal, called active from +8 up or from −8 down.
Assay [15] deals with Torsin-1A-interacting protein 2 (Homo sapiens) (UniProt Q8NFQ8). In words: small molecules binding lysate-expressed LULL1 – cell lysate, human LULL1 lysate, 635/667 nm fluorescence, primary screen (AID 1092).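 Also: probe is lysate of COS7 cells overexpressing human LULL1; score merges per-feature 667 nm fluorescence with signal-to-noise.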 To be noted: small-molecule microarray, hLULL1 lysate binding, 635 nm fluorescence; higher = more signal.
Assay [16] can be described thus: optical density change of DRC41 E. coli – strain DRC41, OD650, 24 h, E. coli filamentation project, primary screen (AID 1093).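 Also: MC1000 strain lacking acrAB efflux and sulA so SOS filamentation is blocked; test concentration not given here.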 To be noted: E. coli DRC41 growth, higher = more signal, called active from +8 up or from −8 down.
Assay [17] in a line: probe aLefty2 binding to arrayed compounds – biochemical, biotinylated probe, 635/667 nm fluorescence, primary screen (AID 1094).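 Also: score merges spot fluorescence near 667 nm with spot signal-to-noise ratio.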 To be noted: small-molecule microarray, higher = more signal.
Assay [18] relates to Noggin (protein binding on small-molecule microarray). As to the kind of experiment: small molecules binding Noggin protein – biochemical, 635/667 nm fluorescence, primary screen (AID 1095).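 Also: score merges 667 nm feature fluorescence with signal to noise over triplicate slides.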 As to conditions: 635 nm fluorescence, higher = more signal.
In assay [19] the target is Neurogenic locus notch homolog protein 3 (Homo sapiens) (UniProt Q9UM47). As to the kind of experiment: small molecules binding NOTCH3 protein – biochemical, 635/667 nm fluorescence, primary screen (AID 1096). To be noted: small-molecule microarray, 635 nm fluorescence, higher = more signal.
The nature of assay [20]: probe aEGFR binding to arrayed compounds – biochemical, biotinylated probe, 635/667 nm fluorescence, primary screen (AID 1097).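 Also: probe is a biotinylated anti-EGFR antibody binding compounds printed on slides; score combines fluorescence near 667 nm and signal to noise of each spot.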 To be noted: small-molecule microarray, higher = more signal.

Sequence of Torsin-1A-interacting protein 2 (Homo sapiens) (Q8NFQ8 whole entry, looked up): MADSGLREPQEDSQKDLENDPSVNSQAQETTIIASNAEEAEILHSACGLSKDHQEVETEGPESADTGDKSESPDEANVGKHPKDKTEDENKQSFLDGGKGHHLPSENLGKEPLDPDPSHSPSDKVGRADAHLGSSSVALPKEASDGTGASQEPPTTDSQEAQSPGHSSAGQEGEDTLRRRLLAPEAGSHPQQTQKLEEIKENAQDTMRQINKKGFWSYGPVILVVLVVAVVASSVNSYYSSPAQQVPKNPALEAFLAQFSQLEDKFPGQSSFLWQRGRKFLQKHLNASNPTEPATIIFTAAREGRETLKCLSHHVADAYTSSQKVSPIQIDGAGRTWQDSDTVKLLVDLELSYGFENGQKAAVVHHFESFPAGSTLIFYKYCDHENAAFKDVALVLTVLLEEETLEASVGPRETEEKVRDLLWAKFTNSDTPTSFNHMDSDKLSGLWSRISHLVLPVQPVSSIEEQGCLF
Sequence of Pro-neuregulin-1, membrane-bound isoform (Homo sapiens) (Q02297 whole entry, looked up, the tested form may be a part, canonical isoform): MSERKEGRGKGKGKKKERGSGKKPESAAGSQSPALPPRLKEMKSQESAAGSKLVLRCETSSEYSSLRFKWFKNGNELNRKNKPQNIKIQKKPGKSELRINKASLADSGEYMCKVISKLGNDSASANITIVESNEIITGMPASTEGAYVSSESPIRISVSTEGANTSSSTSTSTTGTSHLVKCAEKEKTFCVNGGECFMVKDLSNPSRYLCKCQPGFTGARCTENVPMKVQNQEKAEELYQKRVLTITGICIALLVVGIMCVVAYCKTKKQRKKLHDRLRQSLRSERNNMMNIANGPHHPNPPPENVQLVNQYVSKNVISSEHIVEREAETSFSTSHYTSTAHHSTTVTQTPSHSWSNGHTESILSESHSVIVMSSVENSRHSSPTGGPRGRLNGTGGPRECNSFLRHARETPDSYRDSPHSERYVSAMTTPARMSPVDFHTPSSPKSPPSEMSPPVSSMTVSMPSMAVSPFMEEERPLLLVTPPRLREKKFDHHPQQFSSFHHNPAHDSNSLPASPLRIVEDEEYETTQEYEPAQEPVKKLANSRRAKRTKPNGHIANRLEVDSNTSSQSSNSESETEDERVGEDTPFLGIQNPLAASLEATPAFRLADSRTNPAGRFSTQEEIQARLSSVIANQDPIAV
Sequence of Neurogenic locus notch homolog protein 2 (Homo sapiens) (Q04721 whole entry, looked up, canonical isoform): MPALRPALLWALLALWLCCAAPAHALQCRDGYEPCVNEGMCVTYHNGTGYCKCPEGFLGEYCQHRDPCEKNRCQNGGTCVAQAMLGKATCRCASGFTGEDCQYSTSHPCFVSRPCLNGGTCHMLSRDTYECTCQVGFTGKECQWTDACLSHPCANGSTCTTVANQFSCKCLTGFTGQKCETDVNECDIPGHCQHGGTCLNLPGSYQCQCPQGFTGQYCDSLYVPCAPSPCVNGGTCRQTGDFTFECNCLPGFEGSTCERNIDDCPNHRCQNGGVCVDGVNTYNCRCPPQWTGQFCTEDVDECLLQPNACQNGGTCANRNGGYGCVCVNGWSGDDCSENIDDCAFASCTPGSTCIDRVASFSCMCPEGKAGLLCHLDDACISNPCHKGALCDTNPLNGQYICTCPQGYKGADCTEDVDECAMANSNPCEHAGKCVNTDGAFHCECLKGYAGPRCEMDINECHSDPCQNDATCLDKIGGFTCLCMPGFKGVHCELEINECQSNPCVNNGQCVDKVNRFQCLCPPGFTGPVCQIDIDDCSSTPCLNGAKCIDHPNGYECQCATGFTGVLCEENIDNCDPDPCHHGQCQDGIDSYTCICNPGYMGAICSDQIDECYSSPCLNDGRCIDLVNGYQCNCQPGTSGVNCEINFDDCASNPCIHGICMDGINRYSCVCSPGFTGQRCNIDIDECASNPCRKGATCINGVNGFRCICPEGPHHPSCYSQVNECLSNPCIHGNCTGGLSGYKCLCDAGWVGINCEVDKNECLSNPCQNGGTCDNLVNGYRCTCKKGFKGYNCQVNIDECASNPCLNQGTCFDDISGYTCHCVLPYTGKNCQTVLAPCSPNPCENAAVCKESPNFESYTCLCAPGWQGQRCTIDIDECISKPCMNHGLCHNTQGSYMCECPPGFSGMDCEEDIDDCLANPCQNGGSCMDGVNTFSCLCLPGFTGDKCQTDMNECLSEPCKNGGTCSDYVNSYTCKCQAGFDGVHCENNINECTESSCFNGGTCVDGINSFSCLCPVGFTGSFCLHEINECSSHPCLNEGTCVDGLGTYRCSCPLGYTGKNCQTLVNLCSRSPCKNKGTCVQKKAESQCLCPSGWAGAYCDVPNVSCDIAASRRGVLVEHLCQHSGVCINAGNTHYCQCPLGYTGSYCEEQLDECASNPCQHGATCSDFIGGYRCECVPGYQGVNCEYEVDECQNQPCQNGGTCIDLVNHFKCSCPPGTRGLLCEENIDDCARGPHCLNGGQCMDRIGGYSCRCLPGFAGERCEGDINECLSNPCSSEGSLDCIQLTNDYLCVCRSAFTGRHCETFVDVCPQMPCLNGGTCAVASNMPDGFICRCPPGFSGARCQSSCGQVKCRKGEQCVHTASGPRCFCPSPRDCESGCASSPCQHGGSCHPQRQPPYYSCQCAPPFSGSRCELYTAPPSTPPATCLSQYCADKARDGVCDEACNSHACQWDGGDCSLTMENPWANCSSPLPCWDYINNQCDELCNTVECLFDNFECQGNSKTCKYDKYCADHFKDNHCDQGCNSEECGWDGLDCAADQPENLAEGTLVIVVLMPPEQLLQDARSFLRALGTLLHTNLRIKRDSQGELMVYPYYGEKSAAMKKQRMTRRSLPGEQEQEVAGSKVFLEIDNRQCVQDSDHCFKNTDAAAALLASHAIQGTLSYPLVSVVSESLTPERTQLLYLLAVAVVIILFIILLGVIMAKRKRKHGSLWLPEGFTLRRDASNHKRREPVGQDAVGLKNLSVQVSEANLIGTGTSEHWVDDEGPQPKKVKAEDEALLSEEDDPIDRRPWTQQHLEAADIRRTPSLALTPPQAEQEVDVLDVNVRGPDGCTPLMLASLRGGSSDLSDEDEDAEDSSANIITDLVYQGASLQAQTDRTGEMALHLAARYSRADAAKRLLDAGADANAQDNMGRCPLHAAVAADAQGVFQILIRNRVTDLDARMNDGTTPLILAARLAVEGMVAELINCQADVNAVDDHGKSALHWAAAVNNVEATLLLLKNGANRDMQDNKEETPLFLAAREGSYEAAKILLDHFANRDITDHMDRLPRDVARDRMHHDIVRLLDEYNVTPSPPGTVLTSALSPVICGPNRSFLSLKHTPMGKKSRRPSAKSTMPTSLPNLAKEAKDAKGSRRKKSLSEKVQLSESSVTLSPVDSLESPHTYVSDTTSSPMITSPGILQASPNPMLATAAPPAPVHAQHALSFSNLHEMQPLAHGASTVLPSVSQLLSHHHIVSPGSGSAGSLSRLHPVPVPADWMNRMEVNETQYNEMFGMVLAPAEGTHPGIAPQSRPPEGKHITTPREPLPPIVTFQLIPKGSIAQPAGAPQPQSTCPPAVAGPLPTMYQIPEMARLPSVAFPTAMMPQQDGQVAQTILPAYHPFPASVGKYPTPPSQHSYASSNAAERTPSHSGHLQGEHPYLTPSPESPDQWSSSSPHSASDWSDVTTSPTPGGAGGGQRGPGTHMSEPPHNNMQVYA

For `COCCOC(=O)N1C(=O)[C@@]2(c3ccccc31)[C@H](c1ccccc1OCCO)N1[C@H](c3ccccc3)[C@H](c3ccccc3)OC(=O)[C@H]1[C@@H]2C(=O)N1CCN(c2ncccn2)CC1`, the composite z-score in assay [1] is 0.0686; in assay [2], 1.07; in assay [3] it was -0.0629; in [4], 0.0228; in assay [5], 0.598; in [6] it was 1.38. Moreover, the composite z-score in assay [7] was 1.18; in assay [9], 0.152; in [10], -0.0672; in [11], 1.54; in assay [15], 2.59; in assay [17] it was -0.0529. Besides, the composite z-score in assay [18] is 0.994; in assay [19] it was 1.11; in assay [20], -0.12. In addition, the z-score in [8] was -2.05 (inactive); in assay [12], 1.68 (inactive); in assay [13], 1.58 (inactive); in assay [14] it was 8.88 (active); in [16], 0.22 (inactive).
For `O=C(NC1CC1)[C@@H]1c2ccccc2C(=O)N(Cc2ccccc2Cl)[C@H]1c1ccc(CO)cc1`, the composite z-score in assay [1] is -0.255; in [2] it was 0.256; in assay [3], -0.104; in assay [4], 0.486; in [5] it was 0.532; in [6], 0.93. Also, the composite z-score is 1.32 in assay [7]; 0.882 in [9]; -0.15 in assay [10]; 1.54 in [11]; 2.77 in [15]; 0.161 in [17]. In addition, the composite z-score is 1.02 in [18], 1.11 in assay [19] and 0.0103 in assay [20]. Moreover, the z-score in [8] is -2.22 (inactive); in assay [12] it was -2.17 (inactive); in assay [13] it was -2.52 (inactive); in assay [14] it was -1.66 (inactive); in assay [16], 4.01 (inactive).
Turning to `C[N+](C)(C)CCCCCCNC(=O)[C@@H]1C[C@@H]2C(=O)N[C@@H](Cc3ccccc3)C(=O)N2[C@@H]1c1cccc(OCCO)c1`, the composite z-score in [1] is -0.0274; in assay [2], 0.673; in assay [3] it was -0.0969; in assay [4], 0.44; in [5] it was -0.165; in [6], 1.2. Besides, the composite z-score in assay [7] amounted to 1.34; in assay [9], 0.143; in [10] it was 0.236; in assay [11], 1.57; in assay [15], 2.87; in assay [17] it was 0.0235. In addition, the composite z-score in assay [18] is 1.82; in [19] it was 1.09; in assay [20], -0.0688. Further, the z-score was 1.5 (inactive) in assay [8]; -0.165 (inactive) in assay [12]; 0.297 (inactive) in assay [13]; -0.214 (inactive) in [14]; 1.02 (inactive) in [16].
As for `C=C[C@@H](COC(=O)OC(C)(C)C)N(Cc1ccc(OC)cc1)S(=O)(=O)c1ccc(Br)cc1`, the composite z-score in assay [1] was -0.492; in assay [2], 0.544; in assay [3], -0.0598; in assay [4], 0.0626; in assay [5] it was 0.779; in assay [6], 0.142. Also, the composite z-score in [7] turned out to be 0.8; in assay [9] it was 0.481; in assay [10], 0.0505; in [11] it was 0.345; in [15] it was 0.269; in assay [17], 0.047. Further, the composite z-score in assay [18] is 1.07; in assay [19], 1.12; in [20], -0.0088. Besides, the z-score in [8] was -2.35 (inactive); in assay [12] it was -0.374 (inactive); in [13] it was -0.521 (inactive); in assay [14], -0.555 (inactive); in assay [16] it was -0.701 (inactive).
In the case of `C=CCC(OC(C)=O)[C@@H]1[C@@H](N(Cc2ccc(-c3ccccc3)cc2)C(=O)c2cccc3ccccc23)c2cc(OCCCO)ccc2N1C(=O)c1ccc(-c2ccccc2)cc1` (stereo not given in full), the composite z-score was 0.103 in assay [1]; 0.177 in assay [2]; 0.0521 in assay [3]; 0.19 in assay [4]; 0.0198 in assay [5]; -0.0375 in assay [6]. Moreover, the composite z-score in assay [7] was -0.159; in assay [9], 0.461; in [10] it was -0.0006; in assay [11] it was 0.245; in assay [15], 0.796; in assay [17], 0.0159. Further, the figures for the composite z-score in [18], in assay [19] and in [20] were 0.0623, -0.0827 and 0.0009, respectively. Besides, the z-score in assay [8] was -1.45 (inactive); in assay [12], 0.21 (inactive); in assay [13] it was -0.234 (inactive); in assay [14], -0.438 (inactive); in [16], 1.17 (inactive).
